Consider 37 compounds from PubChem BioAssay AID1053 (University of Pittsburgh Molecular Library Screening Center, 2008).

The structures appear in SMILES notation. Several values for one entry are separate records, joined by “and”; a condition that tells them apart may be missing. Equal values may be shown once. Activity calls are given as the source filed them. No rule for the calls is given here.

For this assay, the target named is Serine/threonine-protein kinase PLK1 (Homo sapiens) (UniProt P53350). The experiment in a line: Plk1 polo box domain binding inhibitors, SAR follow-up, biochemical, fluorescence polarization, purchased analogs (AID 1053). The note with it: Plk1 PBD fluorescence polarization peptide binding; at 20 µM; hits give high values. (In general: Fluorescence polarisation rises when a labelled molecule tumbles more slowly, as on binding a larger partner.)
Serine/threonine-protein kinase PLK1 (Homo sapiens), sequence (P53350 whole entry, looked up, the tested form may be a part): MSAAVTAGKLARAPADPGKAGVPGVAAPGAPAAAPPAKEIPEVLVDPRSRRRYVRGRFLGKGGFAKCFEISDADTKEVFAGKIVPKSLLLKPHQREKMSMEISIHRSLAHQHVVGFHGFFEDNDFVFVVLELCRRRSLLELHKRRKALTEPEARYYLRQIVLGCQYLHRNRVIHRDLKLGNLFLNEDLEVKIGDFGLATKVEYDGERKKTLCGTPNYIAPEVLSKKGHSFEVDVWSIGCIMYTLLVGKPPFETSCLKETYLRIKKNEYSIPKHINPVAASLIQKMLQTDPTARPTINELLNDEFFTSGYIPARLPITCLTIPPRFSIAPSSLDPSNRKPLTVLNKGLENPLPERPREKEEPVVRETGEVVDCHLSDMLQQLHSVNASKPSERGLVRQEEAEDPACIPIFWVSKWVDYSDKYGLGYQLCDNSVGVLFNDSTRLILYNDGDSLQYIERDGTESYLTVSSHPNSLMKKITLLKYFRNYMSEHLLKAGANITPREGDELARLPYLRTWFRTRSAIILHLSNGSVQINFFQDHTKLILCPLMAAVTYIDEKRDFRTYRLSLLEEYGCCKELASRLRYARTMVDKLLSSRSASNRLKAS
The inhibition is the change of the read-out against control, counted positive when it falls. As for `CCN(CC)CCOC(=O)c1ccc(N=Cc2c(O)n(C)c(=O)[nH]c2=O)cc1`, the inhibition was -180% (inactive).

Regarding `CC(=O)N(/N=C1\Sc2ccccc2C1=O)c1ccccc1[N+](=O)[O-]`, the inhibition is 32% (inactive).

In the case of `O=C1NC(=O)C(=Cc2cc(Cl)c(OCc3ccc(C(=O)O)cc3)c(Cl)c2)C(=O)N1`, the inhibition was -37.4% (inactive).

Consider `CCOC(=O)c1ccc(NC(=O)c2ccc(Cl)c(Cl)c2)cc1`, for which the inhibition is 6.96% (inactive).

With `CCc1ccc(-c2nc3c(=O)n(C)c(=O)nc-3n(CC)n2)cc1`, the inhibition is 5.6% (inactive) and 4.47% (inactive).

Take `CCOC(=O)c1ccc(NC(=O)C2C3C=CC(C3)C2C(=O)O)cc1` (configuration not stated): the inhibition was -31.4% (inactive).

As to `CCOC(=O)c1ccc(N=Cc2c(O)n(CC)c(=O)[nH]c2=O)cc1`, the inhibition was -76.6% (inactive).

Turning to `CC(OC(=O)c1ccc(NC(=O)c2ccc(Br)cc2)cc1)C(=O)c1ccccc1` (configuration not stated), the inhibition was 0.95% (inactive).

`CCCCOC(=O)c1ccc(N=Cc2c(O)[nH]c(=O)[nH]c2=O)cc1`: the inhibition was 44.5% (inactive).

Consider `CCOC(=O)c1ccc(N=Cc2c(O)n(Cc3ccc4c(c3)OCO4)c(=O)[nH]c2=O)cc1`, for which the inhibition is -19.4% (inactive).

Take `CCOC(=O)c1ccc(N=Cc2c(O)n(C3CCCCC3)c(=O)n(C3CCCCC3)c2=O)cc1`: the inhibition is 13.1% (inactive).

On to `CCOC(=O)c1ccc(NC(=O)c2cc3ccccc3oc2=O)cc1`, for which the inhibition was -10.3% (inactive).

In the case of `CCCCCCC(=O)N(CN1C(=O)c2ccccc2C1=O)c1ccccc1OC`, the inhibition was -57.6% (inactive).

`CCCCOC(=O)c1ccc(NC(=O)c2cc(OCC)c(OCC)c(OCC)c2)cc1`: the inhibition was -30.5% (inactive).

In the case of `CCN(CC)CCOC(=O)c1ccc(N=Cc2c(O)n(-c3c(C)cc(C)cc3C)c(=O)[nH]c2=O)cc1`, the inhibition is -134% (inactive).

Consider `CCOC(=O)c1ccc(N=Cc2c(O)n(Cc3cccs3)c(=O)[nH]c2=O)cc1`, for which the inhibition was -25.6% (inactive).

In the case of `COc1ccc(N(CN2C(=O)c3cc(Cl)c(Cl)cc3C2=O)C(C)=O)cc1`, the inhibition is -52.7% (inactive).

For `COc1ccc(N(CN2C(=O)c3ccccc3C2=O)C(=O)C(F)(F)F)cc1`, the inhibition is -44.5% (inactive).

As to `CCCOC(=O)c1ccc(NC(=O)c2cc(-c3cccs3)nc3c(C)c(Cl)ccc23)cc1`, the inhibition was 36.6% (inactive).

`CCOC(=O)c1ccc(NC(=O)c2cc(C)cc(C)c2)cc1`: the inhibition was -13.8% (inactive).

On to `CCCCCOC(=O)c1ccc(NC(=O)c2ccc([N+](=O)[O-])cc2)cc1`, for which the inhibition was 28.2% (inactive).

For `CCOC(=O)c1ccc(N=Cc2c(O)n(C)c(=O)n(C)c2=O)cc1`, the inhibition is -54.3% (inactive).

In the case of `CC(=O)N(/C=C1\Sc2ccccc2C1=O)c1ccc(I)cc1`, the inhibition was -16.1% (inactive).

In the case of `CC(=O)Oc1ccccc1N(/C=C1/Sc2ccccc2C1=O)C(C)=O`, the inhibition is -290% (inactive).

With `CC(=O)N(CN1C(=O)c2ccccc2C1=O)c1cccc(C)c1`, the inhibition was -35.8% (inactive).

`CC(=O)N(CN1C(=O)c2ccc(Br)cc2C1=O)c1ccc(Cl)cc1`: the inhibition was -43% (inactive).

For `Cn1nc(-c2ccc([N+](=O)[O-])cc2)nc2c(=O)n(C)c(=O)nc1-2`, the inhibition was 31.6% (inactive).

In the case of `CCOC(=O)c1ccc(NC(=O)c2cncc(Br)c2)cc1`, the inhibition was -31.4% (inactive).

Take `COc1ccccc1N(CN1C(=O)c2ccc([N+](=O)[O-])cc2C1=O)C(C)=O`: the inhibition is -55.2% (inactive).

For the compound `CCCCCCC(=O)N(CN1C(=O)c2ccccc2C1=O)c1ccc(OCc2ccccc2)cc1`, the inhibition was -7.37% (inactive).

Turning to `Cn1c(=O)[nH]c2nnc(-c3ccc4c(c3)OCO4)nc2c1=O`, the inhibition was -38.9% (inactive) and 28% (inactive).

For `CCOC(=O)c1ccc(NC(=O)c2c(C)cc(=O)oc2C)cc1`, the inhibition was -118% (inactive).

For `CCOC(=O)c1ccc(NC(=O)c2cc(=O)[nH]c3ccccc23)cc1`, the inhibition is -81.3% (inactive).

On to `Cn1c(=O)[nH]c2nnc(-c3ccc(Cl)cc3)nc2c1=O`, for which the inhibition is 28.8% (inactive).

Regarding `COc1ccccc1N(CN1C(=O)c2ccccc2C1=O)C(C)=O`, the inhibition was -46.9% (inactive).

On to `O=C(COC(=O)c1ccc(NC(=O)c2ccc([N+](=O)[O-])cc2)cc1)c1ccccc1`, for which the inhibition is 61.8% (active).

For `CCCCCC(=O)N(CN1C(=O)c2ccccc2C1=O)c1ccc(OCc2ccccc2)cc1`, the inhibition was -7.17% (inactive).
